Screens (PubChem BioAssay)
Rows were chosen to be rich in hits. Some 1.3% of all compounds tested hit in one or more screens of this group.
CRFR2-BP antag = antagonists of CRF-BP/CRF-R2 complex, primary screen, cell-based, HEK293, calcium dye fluorescence, uHTS. CRF-induced calcium fluorescence. inhibition, % at 11.8 µM. 0.59% of 350,000 active;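 active means inhibition of the ligand-induced calcium signal above about 50% at the single tested concentration, limit read from the data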
CRFR2-BP ag = agonists of CRF-BP/CRF-R2 complex, primary screen, cell-based, HEK293, calcium dye fluorescence, uHTS; CRF-binding protein / CRF receptor 2 complex (human); calcium dye fluorescence (FLIPR); percent of saturating CRF peptide response; activation, % at 13.2 µM; 0.46% of 350,000 active; AID 588473, 2011;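 active means activation of at least 50%, plus an integration ratio under a set limit after plate pattern correction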;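 further: plate controls were neutral control wells without compound for no effect and CRF at EC100 for full effect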
RTF Ca sens inh = cardiac RTF calcium sensitivity inhibitors, primary screen, biochemical, IANBD-TnC fluorescence, EC70 calcium | inhibition, % at 7.15 µM | IANBD-labeled cardiac RTF, Ca2+ fluorescence | Troponin I, cardiac muscle (Homo sapiens) + Troponin T, cardiac muscle (Homo sapiens) + … | 0.12% of 340,000 active | AID 493244, 2011;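 active means inhibition above the mean inhibition of all tested compounds plus 3 SD, cut at about 17% in these data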;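 further: assay run at fixed EC70 calcium of 1.6 mM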
cardiac RTF act = cardiac RTF calcium sensitivity activators, primary screen, biochemical, IANBD-TnC fluorescence, EC20 calcium; 0.24% of 340,000 active; activation, % at 7.2 µM; Troponin I, cardiac muscle (Homo sapiens) + Troponin T, cardiac muscle (Homo sapiens) + …; IANBD-labeled TnC RTF fluorescence at EC20 calcium; 0% EC20 calcium, 100% full calcium;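 active means activation above the mean over all tested compounds plus 3 SD, cut at about 30% in these data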;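 further: rise in fluorescence read as greater calcium sensitivity of cardiac thin filaments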
The depositor's hits bear a star; i = inactive; nt = no result shown.

SMILES | CRFR2-BP antag | CRFR2-BP ag | RTF Ca sens inh | cardiac RTF act
O=C(Nc1cc(Cl)cc(Cl)c1)c1coc(=O)c(Br)c1 | 71* | 44 | -3 | 0
COc1ccc(Oc2nccc(-c3ccccc3)c2C#N)cc1 | 71* | 0 | 2 | 4
COc1ccc(/C=C2/CCC(CN3CCOCC3)C2=O)cc1 (stereo not given) | 57* | 12 | -9 | 0
COc1ccc(N(CC(=O)NC2CC2)S(=O)(=O)c2ccccc2)cc1 | 0 | 1 | -19 | 7
COc1cccc(OC)c1C(=O)Nc1sc2c(c1C(N)=O)CCN(Cc1ccccc1)C2 | -48 | 37 | -9 | 2
CN(Cc1ccccc1F)C(=O)CN1CCN(S(=O)(=O)c2ccc3c(c2)OCCCO3)CC1 | 3 | -2 | 1 | -1
Cc1ccc(O)c(C(=O)c2cc(C#N)c(=O)n(-c3c(C)n(C)n(-c4ccccc4)c3=O)c2)c1 | -17 | 48 | -9 | 5
CC(=O)Oc1ccc2cc(-c3cccnc3)c(=O)oc2c1 | 79* | 0 | -4 | 2
CCOC(=O)c1cc(=O)cc(C(=O)OCC)o1 | 50* | -2 | -2 | 4
Cc1cc(C)n(CCN(C)C(=O)C2CCC(=O)N(CCc3cccc(F)c3)C2)n1 (stereo not given) | -15 | 35 | -3 | -2
CCN1CCN(C(=O)CCc2nnc3ccc(N4CCN(c5cccc(OC)c5)CC4)nn23)CC1 | -1 | 2 | -1 | -2
Cc1cc(=O)oc2cc(NC(=S)NNC(=O)c3c(Cl)cnn3C)ccc12 | 6 | -1 | 5 | -4
CC(C)n1c(=O)nc(-c2ccccc2)c2cc3c(cc21)OCO3 | -10 | -2 | nt | nt
Cc1cc(Br)c2c(c1)C(O)(N1CCCCC1C)C(=O)N2 (stereo not given) | -22 | -2 | -3 | 30*
CCOc1cc2[nH]c(=O)n(Cc3ccccc3)c(=O)c2cc1OCC | 71* | -1 | 3 | -3
CN(CCOC(=O)C1c2ccccc2Oc2ccccc21)C(C)(C)C | 50* | 0 | -9 | 0
CC(C)c1cc(NC(=O)c2ccccc2)cc(C(C)C)c1O | 82* | -3 | 11 | -7
O=C(NC1(C(F)(F)F)C(=O)Nc2c1c(=O)[nH]c(=O)n2Cc1ccccc1)c1ccc(Cl)cc1Cl (stereo not given) | 7 | 0 | 2 | 2
CN(Cc1ccccc1)C(=O)c1cccc(NC(=O)Cc2ccc(NC(=O)C3CCCN(C(=O)CCc4ccccc4)C3)cc2)c1 (stereo not given) | 57* | 4 | -12 | 12
COc1cccc(CN(C(=O)c2cccs2)C2CCS(=O)(=O)C2)c1 (stereo not given) | -10 | 0 | 1 | -1
CCc1cccc(NC(=S)N(CCCN2CCOCC2)C(C)c2cc3cccc(OC)c3o2)c1 (stereo not given) | 77* | -1 | -16 | 1
COc1ccc(CC(=O)O/N=C(\N)c2cccc([N+](=O)[O-])c2)cc1 | 67* | -3 | -9 | -3
CCOc1ccc(NC(=O)Cn2nnc(C(=O)NCc3ccc4c(c3)OCO4)c2N)cc1 | -5 | 2 | -4 | -3
CCOC(=O)c1ccc(N=c2sc(C(=O)OC)cc(=O)n2Cc2ccco2)cc1 | -3 | 1 | -4 | 4
CN1C(=O)/C(=C\C=C2/CCCN2C)N(C)C1=S | -1 | 2 | -19 | 16
SMILES | CRFR2-BP antag | CRFR2-BP ag | RTF Ca sens inh | cardiac RTF act
c1coc(-c2nc(-c3ccco3)c(-c3ccco3)nc2-c2ccco2)c1 | -6 | 3 | 107* | -36
C=CCn1c(O)c(C(CC)=Nc2ccccc2NC(=O)CC)c(=O)[nH]c1=O | 76* | -1 | -8 | -3
CNc1nc(-c2c(C)[nH]c3ccc(OC)cc23)cs1 | 88* | 8 | -2 | -4
CCN(CC)S(=O)(=O)c1ccc2c(c1)N(CC(=O)NCc1ccco1)C(=O)CO2 | 83* | -1 | -7 | -5
CCCCNC(=O)CCn1c(=O)c2ccccc2n(Cc2ccccc2C)c1=O | 65* | -2 | -3 | -2
OCC[C@@H]1C[C@H](O)[C@@H](O)[C@]2(CCCO2)O1 | -2 | 0 | 4 | -1
COc1ccc(Cn2c(=O)[nH]c3cc(OC)c(OC)cc3c2=O)cc1 | -9 | 0 | 1 | -1
Cc1ccc(C(=O)OCC(=O)NCc2cccs2)cc1S(=O)(=O)N1CCOCC1 | 0 | -4 | 1 | -4
Cc1cn2c(N)c(C=C3C=C(Cl)C(=O)C(Cl)=C3)c(=O)nc2s1 | -131 | 117* | -30 | 21
Cc1ccc(C)c(S(=O)(=O)ON2C(=O)c3ccccc3C2=O)c1 | 63* | 1 | -3 | -5
N=c1n(Cc2ccccc2)c2ccccc2n1CC(O)c1ccco1 (stereo not given) | -2 | 0 | -57 | 40*
O=C(Nc1ccccc1)c1cn2ccccc2n1 | 35 | 1 | -3 | 3
COc1cc(/C=C(\C#N)c2nc3ccccc3s2)ccc1OCC(=O)Nc1ccccc1 | -33 | 10 | -23 | 34*
CC(C)CC[n+]1ccccc1/C=C/c1ccc(N(C)C)cc1 | -73 | 51* | -48 | 27
Nc1c(C(=O)N2CCCCCC2)oc2ccccc12 | 112* | 0 | -5 | -8
Cc1ccc([C@@H]2CC=C(C(=O)O)[C@H](c3ccccc3)N2S(=O)(=O)c2ccc(C)cc2)cc1 | 5 | 0 | -9 | 6
CCOC(=O)C1=NN(C(=O)c2ccccc2)C(O)(c2ccc(C)cc2)C1 (stereo not given) | -4 | 105* | 1 | 0
O=C(O)CCCN1C(=O)/C(=C/c2cn(-c3ccccc3)nc2-c2cccs2)SC1=S | -35 | 42 | -34 | 31*
COc1cc(OC)c(OC)cc1/C=C1\CCC/C(=C\c2cc(OC)c(OC)cc2OC)C1=O | -10 | 13 | -15 | 6
Cc1c(Cl)c([N+](=O)[O-])nn1CC(=O)NC(C)c1ccccc1 (stereo not given) | -4 | 2 | 4 | -2
COc1cccc(CNC(=O)CN(c2cc(C)cc(C)c2)S(=O)(=O)c2c(C)noc2C)c1 | -13 | 0 | -6 | 3
O=C(O)c1ccc(COc2ccccc2C=C2C(=O)c3ccccc3C2=O)cc1 | 81* | -1 | -3 | -2
CC(=O)NC(Cc1ccc(C)cc1)C(=O)NC1CCN(c2ncccc2[N+](=O)[O-])CC1 (stereo not given) | 60* | -3 | -7 | -2
Fc1cccc(/C=N/n2c(C3CCCCC3)n[nH]c2=S)c1 | -1 | 0 | -6 | 0
CC(C)N(C(=O)[C@H]1C[C@H](CC(=O)NCCC2=CCCCC2)C(=O)N2CCc3c([nH]c4ccc(Cl)cc34)[C@]12C)C(C)C | 65* | -3 | 1 | -3
SMILES | CRFR2-BP antag | CRFR2-BP ag | RTF Ca sens inh | cardiac RTF act
Cc1cc(NC(=O)c2cccs2)ccc1NC(=O)Cc1ccccc1 | 3 | -1 | -12 | -2
COc1ccccc1OCCC(=O)OCC(=O)c1[nH]c(C)c(C(C)=O)c1C | -5 | 0 | 0 | 1
O=C(c1ccc2ccccc2c1)C1CCCN(S(=O)(=O)c2cccnc2)C1 (stereo not given) | -17 | 2 | 9 | 11
Cc1ccc(-c2nc(CS(=O)CC(=O)NCCCN3CCN(Cc4ccccc4)CC3)c(C)o2)cc1 (stereo not given) | 3 | -2 | -1 | -4
Cc1ccc(NC(=O)c2nc(S(=O)(=O)Cc3ccccc3)ncc2Cl)cc1 | 44 | 1 | -15 | -9
COc1ccc(F)cc1S(=O)(=O)NCC(=O)NCc1cc(=O)n(C)c(=O)n1C | 76* | 0 | -8 | 4
Cc1cccc(CN2CCC(Oc3ccc(C(=O)N4CCCC4)cc3)CC2)n1 | -10 | 0 | -7 | 3
CCCN(CCC)S(=O)(=O)c1ccc(C(=O)Nc2ccc(S(=O)(=O)Nc3nnc(CC)s3)cc2)cc1 | 18 | 1 | -5 | 6
